Sampled rows, rich in hits. Any-hit rate of the full collection: about 6.8%.
Pf Dd2 growth – blocks growth of Plasmodium falciparum Dd2 parasites; P. falciparum Dd2 growth, SYBR Green, 72 h; stronger effect = lower value; activity change, % at 10 µM; hit rate 2.3% among 94,000; AID 1159554; in the data active means activity change below about -80%; inconclusive means no clear call, values can overlap the other calls
T cruzi growth-1 – blocks T. cruzi growth in NIH3T3 culture; T. cruzi beta-gal in NIH3T3, GalScreen luminescence, 90 h; inhibition, % at 8.34 µM; hit rate 5.9% among 77,000; AID 624255;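 active means mean inhibition above about 93%, with at least 55% of replicates each passing it, limit read from the data, passing the limit was not always enough; inconclusive means only one of those two conditions holds; inactive means neither condition holds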
C diff HTS – blocks growth of Clostridium difficile | Clostridium difficile clinical isolate growth, OD600, 24 h; stronger effect = lower value | hit rate 0.25% among 86,000 | growth activity, negative = inhibition, % at 16 µg/mL (by protocol);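 active means mean growth activity at or below -80% and every replicate also at or below -80%; inconclusive means mean at or below -80% but some replicate above -80%; inactive means mean growth activity above -80%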
T cruzi growth-2 – inhibitors of T. cruzi proliferation; shares compounds with T cruzi growth-1; T. cruzi beta-gal in NIH3T3, GalScreen luminescence, 90 h; inhibition, % at 8.35 µM; hit rate 72% among 5,600; AID 651739;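 active means mean replicate inhibition above about 95% and at least 55% of replicates individually reaching it, limit read from the data; inconclusive means only one of the two criteria is met; inactive means neither criterion is met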
T cruzi growth-3 – Trypanosoma cruzi proliferation inhibition; inhibition, % at 2.09 µM; T. cruzi beta-gal in NIH3T3, GalScreen luminescence, 90 h; shares compounds with T cruzi growth-1; hit rate 21% among 5,600; AID 651740;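 active means mean inhibition above about 95%, with at least 55% of replicates also reaching it, limit read from the data; inconclusive means meets just one of the two conditions; inactive means meets neither condition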
NIH3T3 tox – kills mouse NIH/3T3 fibroblasts. AID 651742. cytotoxicity (signal decrease), % at 8.35 µM. hit rate 14% among 5,600. NIH/3T3 viability, CellTiter-Glo ATP luminescence, 90 h. shares compounds with T cruzi growth-1;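 active means mean signal decrease across replicates above about 35% based on untreated-well scatter, with enough replicates individually passing, limit read from the data; inconclusive means no rule stated though some were filed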
3T3 cytotox 2 – cytotoxicity in mouse NIH/3T3 fibroblasts | shares compounds with T cruzi growth-1 | NIH/3T3 viability, CellTiter-Glo ATP luminescence, 90 h | inhibition, % at 24.9 µM | hit rate 56% among 5,600;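 active means mean loss of cell viability signal at or above a set limit, and enough replicates individually reaching it; inconclusive means meets only the mean limit or only the replicate share; inactive means meets neither condition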
Each line names hits and unclear results; the compound was inactive in the other large screens (follow-up assays come after a bar, where shown).

C[C@H](CO)N1C[C@H](C)[C@H](CN(C)Cc2ccncc2)Oc2cc(C#CCN(C)C)ccc2S1(=O)=O	none
COc1ccc(CN(C)C[C@H]2Oc3ccc(NC(=O)Nc4ccc(F)cc4)cc3C(=O)N([C@@H](C)CO)C[C@@H]2C)cc1	none (no result: T cruzi growth-1)
COc1ccc(NC(=O)N2CCCCN3[C@H](CO)[C@H](c4ccc(-c5ccccc5C)cc4)[C@H]3C2)cc1	none
C[C@H]1CCCCO[C@H](CN(C)C(=O)Nc2ccccc2)[C@@H](C)CN([C@@H](C)CO)C(=O)c2cc(NC(=O)Nc3cccc4ccccc34)ccc2O1	none (no result: C diff HTS)
C[C@@H]1CN([C@@H](C)CO)S(=O)(=O)c2ccc(C#Cc3ccccc3)cc2O[C@H]1CN(C)C(=O)Nc1ccc2c(c1)OCO2	T cruzi growth-1 132 | T cruzi growth-2 98 | T cruzi growth-3 inactive | NIH3T3 tox inconclusive | 3T3 cytotox 2 45
C[C@H](CO)N1C[C@H](C)[C@H](CN(C)Cc2ccc3c(c2)OCO3)Oc2c(NC(=O)Nc3ccc(C(F)(F)F)cc3)cccc2C1=O	T cruzi growth-1 103 (no result: C diff HTS) | T cruzi growth-2 108 | T cruzi growth-3 103 | NIH3T3 tox inactive | 3T3 cytotox 2 103
O=C(C[C@H]1C=C[C@@H](NC(=O)CN2CCOCC2)[C@@H](CO)O1)NC1CCC1	none (no result: T cruzi growth-1)
C[C@@H]1CN([C@@H](C)CO)S(=O)(=O)c2ccc(/C=C/c3ccccc3)cc2O[C@H]1CN(C)C(=O)Nc1ccc(F)cc1	T cruzi growth-1 131 | T cruzi growth-2 99 | T cruzi growth-3 96 | NIH3T3 tox 39 | 3T3 cytotox 2 61
Cc1ccc(S(=O)(=O)Nc2ccc3c(c2)C(=O)N([C@@H](C)CO)C[C@H](C)[C@@H](CN(C)Cc2ccc4c(c2)OCO4)OCCCC[C@@H](C)O3)cc1	Pf Dd2 growth -81, T cruzi growth-1 98 | T cruzi growth-2 102 | T cruzi growth-3 inactive | NIH3T3 tox inactive | 3T3 cytotox 2 105
COc1ccc(-c2ccc3c(c2)[C@@H]2[C@@H](CCN2C(=O)C2CCC2)[C@H](CO)N3C)cc1	none (no result: T cruzi growth-1)
Cc1ccccc1-c1cnc2c(c1)C(=O)N([C@H](C)CO)C[C@@H](C)[C@@H](CN(C)C(=O)c1cccnc1)O2	none (no result: Pf Dd2 growth)
CO[C@H](CN(C)Cc1ccc(-c2ccccn2)cc1)[C@@H](C)CN(C(=O)Nc1ccc(F)cc1)[C@@H](C)CO	T cruzi growth-1 100.5 (no result: C diff HTS) | T cruzi growth-2 102.3 | T cruzi growth-3 inactive | NIH3T3 tox inactive | 3T3 cytotox 2 inactive
OC[C@@H]1[C@@H](c2ccc(-c3ccc(F)cc3)cc2)[C@@H]2CN(CCC(F)(F)F)CCCCN12	none
COCC(=O)N(C[C@H]1N[C@@H](CO)[C@@H]1c1ccc(C2=CCCC2)cc1)C(C)C	none
COC(=O)C[C@@H]1CC[C@@H]2[C@H](COc3ccc(NC(=O)NC(C)C)cc3C(=O)N2C)O1	none
COc1ccc2c3c(n(C)c2c1)[C@@H](CO)N(C(=O)c1cccc(F)c1)CC31CN(CC2CC2)C1	none (no result: T cruzi growth-1)
COc1cccc(C#Cc2cnc3c(c2)C(=O)N([C@H](C)CO)C[C@@H](C)[C@@H](CN(C)C(=O)C2CCCCC2)O3)c1	none
COc1cccc(-c2ccc([C@H]3[C@H](C#N)N(C(=O)Cc4ccccc4)[C@H]3CO)cc2)c1	none
CC(=O)N1CC[C@@H]2[C@@H](CO)N(C)c3ccc(-c4cccc(F)c4)cc3[C@@H]21	none
CO[C@@H]1CN(C)C(=O)c2cc(NS(=O)(=O)c3ccccc3)ccc2OC[C@H](C)N(Cc2nccs2)C[C@H]1C	none (no result: C diff HTS)
C[C@H](CO)N1C[C@H](C)[C@H](CN(C)C(=O)Nc2ccc3c(c2)OCO3)Oc2ncc(C#Cc3ccc(C(F)(F)F)cc3)cc2C1=O	T cruzi growth-1 inconclusive | T cruzi growth-2 100 | T cruzi growth-3 inconclusive | NIH3T3 tox inactive | 3T3 cytotox 2 106
COc1ccccc1C#Cc1cnc2c(c1)C(=O)N([C@@H](C)CO)C[C@@H](C)[C@H](CN(C)C(=O)CC1CC1)O2	T cruzi growth-1 108 | T cruzi growth-2 112 | T cruzi growth-3 111 | NIH3T3 tox inactive | 3T3 cytotox 2 45
C/C=C/c1ccc([C@H]2[C@H]3CN(C(=O)Nc4ccc(F)cc4)CC(=O)N3[C@H]2CO)cc1	none (no result: T cruzi growth-1)
COc1ccc(NC(=O)Nc2ccc3c(c2)CC(=O)N([C@@H](C)CO)C[C@H](C)[C@H](CN(C)S(=O)(=O)c2ccc(Cl)cc2)O3)cc1	none
Cc1noc(C)c1NC(=O)Nc1ccc2c(c1)C(=O)N([C@@H](C)CO)C[C@@H](C)[C@H](CN(C)S(=O)(=O)c1cccs1)O2	none (no result: C diff HTS)
C[C@@H]1CN([C@H](C)CO)C(=O)c2cc(NC(=O)Nc3ccccc3)ccc2O[C@@H](C)CCCCO[C@H]1CN(C)S(=O)(=O)c1cn(C)cn1	none
COc1ccc(S(=O)(=O)N(C)C[C@H]2OCCCC[C@@H](C)Oc3ccc(NS(=O)(=O)c4c(C)noc4C)cc3C(=O)N([C@@H](C)CO)C[C@H]2C)cc1	none
O=C(NCC1CCCCC1)[C@@H]1[C@@H](CO)[C@@H]2Cn3c(ccc(-c4ccccc4)c3=O)[C@H]1N2	none
CC(=O)N1CCCCN2[C@H](CO)[C@@H](c3ccc(-c4ccc(F)cc4)cc3)[C@H]2C1	none
C[C@@H]1CN([C@@H](C)CO)S(=O)(=O)c2ccc(Br)cc2O[C@H]1CN(C)Cc1ccncc1	T cruzi growth-1 101 | T cruzi growth-2 102 | T cruzi growth-3 99 | NIH3T3 tox inactive | 3T3 cytotox 2 inactive
O=C(C[C@@H]1CC[C@@H]2[C@H](COC[C@H](O)CN2Cc2cccc(C(F)(F)F)c2)O1)NCCc1ccncc1	none
Cc1ccccc1-c1ccc([C@H]2[C@H]3CN(C(=O)Nc4ccccc4)CCCCN3[C@H]2CO)cc1	T cruzi growth-1 118 | T cruzi growth-2 112 | T cruzi growth-3 inactive | NIH3T3 tox inactive | 3T3 cytotox 2 34
C[C@@H]1CN([C@H](C)CO)C(=O)c2cc(NS(=O)(=O)c3cn(C)cn3)ccc2O[C@@H]1CN(C)C	none
N#C[C@@H]1[C@@H](c2ccc(C#Cc3ccccc3F)cc2)[C@H](CO)N1C(=O)C1CCCC1	none (no result: T cruzi growth-1)
COc1ccc(NC(=O)Nc2ccc3c(c2)C(=O)N([C@H](C)CO)C[C@H](C)[C@H](CN(C)Cc2ccc(C(F)(F)F)cc2)OCCCC[C@H](C)O3)cc1	none
COc1ccc(S(=O)(=O)N2C[C@H](O)COC[C@H]3O[C@H](CC(=O)NCc4ccc(Cl)c(Cl)c4)CC[C@@H]32)cc1	T cruzi growth-1 inconclusive | T cruzi growth-2 inactive | T cruzi growth-3 inactive | NIH3T3 tox inactive | 3T3 cytotox 2 44
CO[C@H]1CN(C)C(=O)c2ccc(NC(=O)c3ccccc3F)cc2OC[C@@H](C)N(CC2CC2)C[C@@H]1C	none
COC(=O)[C@@]1(Cc2ccccc2N=[N+]=[N-])COC(c2ccc(OCCCO)cc2)=N1	none (no result: Pf Dd2 growth, T cruzi growth-1)
